Reference: the supplement of paper PMC8699584
Where a name gives a salt, the structure may show the parent alone. ± gives the standard deviation of the averaged measurements.

Tested on: Mv4-11
Experiment: cell viability relative to DMSO control (bortezomib = 0%); higher = less growth inhibition
Settings: 10 nM; 72 h
Outline: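 Cell viability was assessed by CellTiter-Glo luminescence. Acute myeloid leukemia cells were seeded at 1000 cells per well in 50 µL on a 384-well library of 679 compounds at a single 10 nM dose for 72 h. Per-plate linear regression set DMSO-treated cells at 100% and positive-control-treated cells at 0%.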

SMILES | cell viability
Cc1cc(N2CCOCC2)ccc1Nc1nc(NC2CCCCC2)c2[nH]cnc2n1 | 108 ± 15%
O=C1C(Cl)=C(NCCN2CCOCC2)C(=O)c2ncccc21 | 121 ± 2.5%
CC(C)n1nc(-c2ccc3oc(N)nc3c2)c2c(N)ncnc21 | 86.16 ± 0.51%
CN1CCC(CNc2ccc3ncc(-c4cccc(OC(F)(F)F)c4)n3n2)CC1 [SGI-1776 free base] | 97.7 ± 14%
CC1(C)CNc2cc(NC(=O)c3cccnc3NCc3ccncc3)ccc21 [Motesanib Diphosphate (AMG-706)] | 106 ± 12%
C=CC(=O)Nc1cc(Nc2nccc(-c3c[nH]c4ccccc34)n2)c(OC)cc1N(C)CCN(C)C | 121 ± 6.1%
C#Cc1cccc(Nc2ncnc3cc(OC)c(OCCCCCCC(=O)NO)cc23)c1 | 120 ± 20%
COc1c(C)c(C(=O)c2ccc(N)c(C(=O)O)c2)n2ccccc12 | 114 ± 7.3%
COc1cc2ncnc(Nc3ccc(F)c(Cl)c3)c2cc1NC(=O)/C=C/CN1CCCCC1 | 108 ± 1.3%
O=c1cc(-c2ccc(O)cc2)oc2cc(O)cc(O)c12 [Apigenin] | 95.3 ± 2.3%
Cc1cc(N)c2ccccc2[n+]1CCCCCCCCCC[n+]1c(C)cc(N)c2ccccc21 [Dequalinium chloride] | 96.3 ± 16%
NC(=O)c1ccc(-c2nc(-c3ccccn3)c(-c3ccc4c(c3)OCO4)[nH]2)cc1 | 107 ± 20%
Nc1ccn([C@@H]2O[C@H](CO)[C@@H](O)C2(F)F)c(=O)n1 [Gemcitabine] | -5.76 ± 18%
CCCCOc1c(C(=O)c2c(F)cc(C)cc2F)c[nH]c2nncc1-2 | 107 ± 7%
CNC(=O)c1ccccc1Nc1nc(Nc2ccc(N3CCNCC3)cc2)ncc1Cl | 23 ± 6.8%
Cc1c(Cn2c(C)nc3c(C(=O)O)cc(N4CCOCC4)cc32)cccc1C(F)(F)F | 110 ± 17%
CN(C)CCN(C)C(=O)c1ccc(NC(=O)Nc2ccc(-c3nc(N4CCOCC4)c4ccn(CC(F)(F)F)c4n3)cc2)cc1 | 105 ± 3.9%
CC(C)(C)c1cc(NC(=O)Nc2ccc(-c3cn4c(n3)sc3cc(OCCN5CCOCC5)ccc34)cc2)no1 [Quizartinib (AC220)] | 3.71 ± 2.9%
CC(C)(C)c1nc(-c2cccc(NS(=O)(=O)c3c(F)cccc3F)c2F)c(-c2ccnc(N)n2)s1 | 124 ± 2.6%
Cc1ccc(NC(=O)c2ccc(CN3CCN(C)CC3)cc2)cc1Nc1nccc(-c2cccnc2)n1 [Imatinib Mesylate (STI571)] | 106 ± 7.4%

SMILES | cell viability
CN(C)S(=O)(=O)c1ccc2c(c1)/C(=C/c1cc3c([nH]1)CCCC3)C(=O)N2 | 109 ± 1.4%
COc1cc(-c2cc(-c3ccc(N4CCNCC4)cc3)cnc2C)cc(OC)c1OC | 107 ± 3.6%
CNS(=O)(=O)c1ccccc1Nc1nc(Nc2ccc(N3CCN(C)CC3)cc2OC)ncc1Cl [ALK inhibitor 2] | 104 ± 16%
Cn1cc(C2=C(c3cn(CCCN)c4ccccc34)C(=O)NC2=O)c2ccccc21 [Bisindolylmaleimide VIII (acetate)] | 119 ± 26%
O=C(NC(NC(=S)Nc1ccc(F)c([N+](=O)[O-])c1)C(Cl)(Cl)Cl)C(c1ccccc1)c1ccccc1 (stereo not given) | 104.1 ± 0.92%
Cc1nc(Nc2ncc(C(=O)Nc3c(C)cccc3Cl)s2)cc(N2CCN(CCO)CC2)n1 [Dasatinib monohydrate] | 106 ± 9.4%
COc1cc2c(Oc3ccc(NC(=O)C4(C(=O)Nc5ccc(F)cc5)CC4)cc3F)ccnc2cc1OCCCN1CCOCC1 | 15.8 ± 33%
Nc1ncnc2c1c(I)cn2[C@@H]1O[C@H](CO)[C@@H](O)[C@H]1O [5-Iodotubercidin] | 87.1 ± 4.9%
CS(=O)(=O)N1CCN(Cc2cc3nc(-c4cccc5[nH]ncc45)nc(N4CCOCC4)c3s2)CC1 | 106.7 ± 0.54%
COc1cc2c(Oc3ccc4[nH]c(C)cc4c3F)ncnc2cc1OCCCN1CCCC1 [Cediranib (AZD2171)] | 107 ± 10%
CN(C)CCOc1ccc(-c2nc(-c3ccncc3)c(-c3ccc4c(c3)CC/C4=N\O)[nH]2)cc1 | 101 ± 4%
COCCN1CCN(Cc2ccc(-c3n[nH]c4c3C(=O)c3c(NC(=O)NN5CCOCC5)cccc3-4)cc2)CC1 | 55.6 ± 8.7%
COc1cc2ncnc(Nc3ccc(O)c(Br)c3)c2cc1OC | 112 ± 14%
CO[C@@H]1[C@H](N(C)C(=O)c2ccccc2)C[C@H]2O[C@]1(C)n1c3ccccc3c3c4c(c5c6ccccc6n2c5c31)C(=O)NC4 [PKC-412(Midostaurin)] | 89 ± 22%
CCCCCCCCCCCCC/C=C/[C@@H](O)[C@H](CO)N(C)C [N,N-Dimethylsphingosine] | 115 ± 6.7%
CCCCCCCCCCCCCCCCOP(=O)([O-])OCC[N+](C)(C)C [Miltefosine] | 102 ± 7.5%
COc1cc(OC2CCN(C)CC2)ccc1Nc1ncc2c(n1)n(C1CCCC1)c(=O)n2C | 104.1 ± 0.45%
Cc1c(F)cc(C(=O)NC2CC2)cc1-c1ccc(C(=O)NCC(C)(C)C)cn1 | 118 ± 20%
CCOc1cc(C(=O)N2CCC(N3CCN(C)CC3)CC2)ccc1Nc1ncc2c(n1)N(C1CCCC1)c1ccccc1C(=O)N2C | 96.1 ± 19%
N#Cc1cccc(-c2c[nH]c3ncnc(N4CCOCC4)c23)c1 | 100 ± 8.2%
